According to PubChem BioAssay:
Active and inactive are the calls of the source.

Key:
[1] = system: Plasmodium falciparum Sir2 (PF13_0152, Sir2A); test: Plasmodium falciparum Sir2A binding compounds – biochemical, small-molecule microarray, 635 nm fluorescence, primary screen (AID 1098); conditions: fluorescence 635 nm, higher = more signal;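 further: score merges spot fluorescence intensity with its signal-to-noise ratio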
[2] = probe aDKK1 binding to arrayed compounds – biochemical, biotinylated probe, 635/667 nm fluorescence, primary screen (AID 1099); conditions: small-molecule microarray, higher = more signal;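 further: score merges 667nm spot fluorescence with signal to noise across triplicate slides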
[3] = probe aCHRDL2 binding to arrayed compounds – biochemical, biotinylated probe, 635/667 nm fluorescence, primary screen (AID 1100); conditions: small-molecule microarray, higher = more signal
[4] = change in splice reporter luminescence, either direction, cell-based, HEK293, spliceosome inhibition project, primary screen (AID 1101); conditions: HEK293 splicing luciferase reporter, 24 h, higher = more signal, called active from +8 up or from −8 down;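 further: HEK293 cells carrying a splicing-competent luciferase reporter gene; test concentration not given here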
[5] = target: Fibroblast growth factor 10 (Homo sapiens) (UniProt O15520); test: compounds binding fibroblast growth factor 10 – biochemical, small-molecule microarray, 635 nm fluorescence, primary screen (AID 1102); conditions: FGF10 binding, fluorescence 635 nm, higher = more signal
Sequence of Fibroblast growth factor 10 (Homo sapiens) (O15520 whole entry, looked up): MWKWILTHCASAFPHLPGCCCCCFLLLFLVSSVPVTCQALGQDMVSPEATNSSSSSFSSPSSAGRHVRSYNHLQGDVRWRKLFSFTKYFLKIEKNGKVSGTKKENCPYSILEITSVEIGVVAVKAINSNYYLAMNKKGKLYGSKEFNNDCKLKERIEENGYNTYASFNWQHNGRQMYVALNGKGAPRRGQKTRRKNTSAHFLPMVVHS

[6] = system: glycogen synthase kinase-3 (GSK3A per assay name; protocol says GSK3B); test: compounds binding glycogen synthase kinase-3 – biochemical, small-molecule microarray, 635 nm fluorescence, GSK3A, primary screen (AID 1103); conditions: fluorescence 635 nm, higher = more signal; further: the record names both GSK3A and GSK3B
[7] = target: Epidermal growth factor receptor (Homo sapiens) (UniProt P00533); test: compounds binding epidermal growth factor receptor – biochemical, small-molecule microarray, 635 nm fluorescence, primary screen (AID 1104); conditions: EGFR binding, higher = more signal;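 further: score merges 667 nm emission intensity with spot signal to noise over triplicate slides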
Sequence of Epidermal growth factor receptor (Homo sapiens) (P00533 whole entry, looked up): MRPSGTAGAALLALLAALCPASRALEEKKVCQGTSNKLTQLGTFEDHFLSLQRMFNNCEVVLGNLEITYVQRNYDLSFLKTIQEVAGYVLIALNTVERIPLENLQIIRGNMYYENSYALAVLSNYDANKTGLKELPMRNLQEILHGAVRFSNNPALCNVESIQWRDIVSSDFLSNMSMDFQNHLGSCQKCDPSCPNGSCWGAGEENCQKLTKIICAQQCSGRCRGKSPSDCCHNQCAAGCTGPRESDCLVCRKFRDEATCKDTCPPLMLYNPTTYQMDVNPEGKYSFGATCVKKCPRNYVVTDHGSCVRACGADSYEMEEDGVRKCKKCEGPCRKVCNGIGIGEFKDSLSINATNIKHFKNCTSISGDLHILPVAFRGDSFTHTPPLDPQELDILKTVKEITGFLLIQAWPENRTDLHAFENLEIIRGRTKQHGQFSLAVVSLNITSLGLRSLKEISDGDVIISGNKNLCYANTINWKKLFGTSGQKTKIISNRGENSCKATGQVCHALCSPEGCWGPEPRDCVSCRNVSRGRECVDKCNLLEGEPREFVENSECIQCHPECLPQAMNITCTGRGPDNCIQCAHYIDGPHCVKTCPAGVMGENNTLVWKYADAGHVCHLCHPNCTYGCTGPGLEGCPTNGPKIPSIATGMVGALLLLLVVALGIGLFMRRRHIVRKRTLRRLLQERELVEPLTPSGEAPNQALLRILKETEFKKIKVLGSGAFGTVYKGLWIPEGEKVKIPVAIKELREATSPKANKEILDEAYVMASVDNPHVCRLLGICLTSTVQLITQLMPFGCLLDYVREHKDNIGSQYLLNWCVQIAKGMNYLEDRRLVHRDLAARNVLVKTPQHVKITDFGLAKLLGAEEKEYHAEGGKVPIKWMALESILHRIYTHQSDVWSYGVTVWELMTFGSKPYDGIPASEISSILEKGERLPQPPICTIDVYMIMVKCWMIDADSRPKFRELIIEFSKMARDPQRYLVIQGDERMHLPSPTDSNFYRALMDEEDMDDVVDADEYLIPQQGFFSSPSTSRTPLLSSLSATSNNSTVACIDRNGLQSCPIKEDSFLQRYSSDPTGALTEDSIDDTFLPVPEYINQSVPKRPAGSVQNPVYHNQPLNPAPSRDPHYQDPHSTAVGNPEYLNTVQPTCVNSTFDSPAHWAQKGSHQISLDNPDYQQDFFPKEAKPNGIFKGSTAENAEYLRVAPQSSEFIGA

[8] = target: Follistatin-related protein 3 (Homo sapiens) (UniProt O95633); test: compounds binding follistatin-related protein 3 – biochemical, small-molecule microarray, 635 nm fluorescence, primary screen (AID 1105); conditions: FSTL3 binding, higher = more signal;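 further: score merges emission near 667 nm and signal to noise per printed spot across three slides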
Sequence of Follistatin-related protein 3 (Homo sapiens) (O95633 whole entry, looked up): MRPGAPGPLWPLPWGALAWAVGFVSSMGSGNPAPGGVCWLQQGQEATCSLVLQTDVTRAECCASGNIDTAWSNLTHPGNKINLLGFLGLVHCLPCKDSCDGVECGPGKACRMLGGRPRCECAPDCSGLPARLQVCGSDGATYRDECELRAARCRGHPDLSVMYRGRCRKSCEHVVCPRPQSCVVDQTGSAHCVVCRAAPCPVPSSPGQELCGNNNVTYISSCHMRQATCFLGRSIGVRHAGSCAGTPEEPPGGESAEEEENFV

[9] = target: Dickkopf-related protein 1 (Homo sapiens) (UniProt O94907); test: small molecules binding DKK1 protein – biochemical, small-molecule microarray, 635 nm fluorescence scan, primary screen (AID 1106); conditions: higher = more signal;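 further: score merges emission near 667 nm with signal to noise over three replicate slides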
Sequence of Dickkopf-related protein 1 (Homo sapiens) (O94907 whole entry, looked up): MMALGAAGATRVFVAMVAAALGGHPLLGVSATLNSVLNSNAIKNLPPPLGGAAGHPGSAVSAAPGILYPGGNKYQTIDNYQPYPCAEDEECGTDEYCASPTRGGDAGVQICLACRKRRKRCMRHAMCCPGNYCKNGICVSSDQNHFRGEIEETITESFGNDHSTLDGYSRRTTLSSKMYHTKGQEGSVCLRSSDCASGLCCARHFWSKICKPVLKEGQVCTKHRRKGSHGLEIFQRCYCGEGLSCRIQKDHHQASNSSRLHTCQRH

[10] = system: Inhibin beta A chain (activin A); test: small molecules binding activin A – biochemical, small-molecule microarray, 635 nm fluorescence scan, primary screen (AID 1107); conditions: INHBA, higher = more signal;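 further: mouse activin A protein probed at 4.33 µg/mL on printed slides; score merges bound-protein fluorescence near 667 nm with spot signal-to-noise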
[11] = system: Human papillomavirus type 1a protein E7 (residues 44-93); test: small molecules binding HPV E7 44-93 – biochemical, small-molecule microarray, residues 44-93, 635 nm fluorescence, primary screen (AID 1108); conditions: fluorescence 635 nm, higher = more signal;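 further: E7 fragment applied at 1 µg/mL in TBST for 1 h at 4 C; score combines spot fluorescence with its signal to noise ratio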
[12] = hepatitis C replication reporter changes, two-sided – Huh7 cells, luciferase reporter, HCV replication inhibitor project, primary screen (AID 1109); conditions: Huh7 HCV replicon luciferase reporter, 48 h; higher = more signal;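 further: huh7 hepatoma cells harbouring a luciferase neomycin HCV replicon reporter; luciferase luminescence as measure of HCV replicon replication; test concentration not given here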
[13] = target: Left-right determination factor 2 (Homo sapiens) (UniProt O00292); test: small molecules binding LEFTY2 protein – biochemical, small-molecule microarray, 635 nm fluorescence scan, primary screen (AID 1110); conditions: higher = more signal
Sequence of Left-right determination factor 2 (Homo sapiens) (O00292 whole entry, looked up): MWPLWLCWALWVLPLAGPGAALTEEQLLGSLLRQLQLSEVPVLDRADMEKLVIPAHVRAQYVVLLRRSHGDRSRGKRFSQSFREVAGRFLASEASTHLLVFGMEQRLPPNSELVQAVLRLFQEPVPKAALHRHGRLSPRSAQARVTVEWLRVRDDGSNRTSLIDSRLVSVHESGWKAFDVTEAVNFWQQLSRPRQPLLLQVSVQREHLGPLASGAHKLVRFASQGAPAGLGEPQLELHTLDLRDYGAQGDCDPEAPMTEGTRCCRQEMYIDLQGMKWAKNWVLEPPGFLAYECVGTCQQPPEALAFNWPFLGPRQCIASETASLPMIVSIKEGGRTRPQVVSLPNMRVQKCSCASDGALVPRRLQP

[14] = target: Calmodulin-1 (Homo sapiens) (UniProt P0DP23); test: small molecules binding calmodulin-1 with EGTA – biochemical, small-molecule microarray, Cy5-labelled CALM1, profiling panel (AID 1111); conditions: Cy5-CALM1 binding fluorescence, higher = more signal;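 further: labelled calmodulin applied in Tris saline Tween buffer holding calcium plus EGTA and DTT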
[15] = target: Calmodulin-1 (Homo sapiens) (UniProt P0DP23); test: small molecules binding Ca-loaded calmodulin-1 – biochemical, small-molecule microarray, Cy5-labelled CALM1, plus calcium, artefact control for SMM control-protein annotation, profiling panel (AID 1112); conditions: Cy5-CALM1 binding fluorescence, higher = more signal;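 further: score merges spot fluorescence with signal to noise from triplicate slides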
[16] = probe aWnt5a binding to arrayed compounds – biochemical, biotinylated probe, 635/667 nm fluorescence, primary screen (AID 1113); conditions: small-molecule microarray, higher = more signal;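 further: score merges 667 nm fluorescence intensity with signal-to-noise per printed feature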
[17] = probe aShh binding to arrayed compounds – biochemical, biotinylated probe, 635/667 nm fluorescence, primary screen (AID 1114); conditions: small-molecule microarray, higher = more signal;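 further: probe is biotin-labelled aShh protein from a stem cell growth factor screen; measures binding of labelled protein to compounds printed on the slide; score merges feature fluorescence at 667 nm with signal-to-noise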
[18] = probe aNog binding to arrayed compounds – biochemical, biotinylated probe, 635/667 nm fluorescence, primary screen (AID 1115); conditions: small-molecule microarray, higher = more signal;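 further: probe is biotinylated aNog protein used at 0.15 µg/mL for 1 h at 4 C; z-score combines 667 nm fluorescence of each spot with its signal to noise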
[19] = target: Torsin-1A-interacting protein 1 (Homo sapiens) (UniProt Q5JTV8); test: compound microarray binding of lysate hLAP1 – cell lysate, small-molecule microarray, COS7 lysate, 635/667 nm fluorescence, primary screen (AID 1116); conditions: 635 nm fluorescence, higher = more signal
Sequence of Torsin-1A-interacting protein 1 (Homo sapiens) (Q5JTV8 whole entry, looked up): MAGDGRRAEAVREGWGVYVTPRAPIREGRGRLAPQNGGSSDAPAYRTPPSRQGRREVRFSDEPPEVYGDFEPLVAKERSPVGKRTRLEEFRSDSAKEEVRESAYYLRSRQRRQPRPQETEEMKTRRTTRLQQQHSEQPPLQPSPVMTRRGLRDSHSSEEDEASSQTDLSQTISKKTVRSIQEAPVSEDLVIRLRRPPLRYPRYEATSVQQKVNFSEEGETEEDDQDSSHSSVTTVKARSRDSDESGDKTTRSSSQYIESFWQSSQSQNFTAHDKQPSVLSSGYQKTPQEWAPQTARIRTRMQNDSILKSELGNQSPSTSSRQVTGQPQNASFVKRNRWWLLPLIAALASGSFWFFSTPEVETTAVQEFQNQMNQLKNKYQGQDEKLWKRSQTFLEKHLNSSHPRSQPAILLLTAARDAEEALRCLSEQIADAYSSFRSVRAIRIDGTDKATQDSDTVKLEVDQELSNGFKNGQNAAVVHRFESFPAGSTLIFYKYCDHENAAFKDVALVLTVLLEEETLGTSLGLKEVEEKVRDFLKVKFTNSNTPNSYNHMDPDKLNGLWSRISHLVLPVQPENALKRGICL

[20] = target: Alpha-bungarotoxin (Bungarus multicinctus) (UniProt P60615); test: compounds binding labelled alpha-BTX control protein – biochemical, small-molecule microarray, Alexa647 label, 635/667 nm fluorescence, artefact control for SMM control protein annotation, profiling panel (AID 1117); conditions: alpha-BTX-A647 binding fluorescence, higher = more signal
Sequence of Alpha-bungarotoxin (Bungarus multicinctus) (P60615 whole entry, looked up): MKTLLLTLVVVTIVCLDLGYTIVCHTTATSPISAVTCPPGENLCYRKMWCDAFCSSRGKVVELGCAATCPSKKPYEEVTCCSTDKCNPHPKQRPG

Row | SMILES | composite z-score [1] | composite z-score [2] | composite z-score [3] | z-score [4] | composite z-score [5] | composite z-score [6] | composite z-score [7] | composite z-score [8] | composite z-score [9] | composite z-score [10] | composite z-score [11] | z-score [12] | composite z-score [13] | composite z-score [14] | composite z-score [15] | composite z-score [16] | composite z-score [17] | composite z-score [18] | composite z-score [19] | composite z-score [20]
1 | COc1ccc(NN2C(C(O)c3ccc([N+](=O)[O-])cc3)C=CC3C(=O)N(C4CCCCC4)C(=O)C32)cc1 (stereo not given) | 0.562 | 0.627 | 0.879 | 0.393 (inactive) | 0.355 | 0.909 | -0.188 | 0.73 | -0.281 | 0.921 | 1.35 | 0.376 | -0.0693 | 1.04 | 0.212 | -0.0758 | 0.368 | 0.797 | 0.55 | 0.799
2 | COc1ccc(C(=O)Nc2ccc(CN3C(=O)[C@@]4(O[C@@H](CCn5cc([C@H](O)c6ccccc6)nn5)[C@H]([Si](C)(C)c5ccc(OC)cc5)[C@H]4C)c4ccccc43)cc2)cc1 | 0.834 | -0.0682 | 0.512 | -1.06 (inactive) | -0.0022 | 0.054 | -0.591 | 0.183 | -0.347 | 0.975 | 1.26 | -4.67 | -0.553 | 0.168 | -0.0823 | -0.0896 | -0.0337 | 0.103 | 0.485 | 0.572
3 | COc1cc2c(cc1OC)CN(C(=O)[C@H]1[C@@H]3C(=O)O[C@@H](c4ccccc4)[C@@H](c4ccccc4)N3[C@@H](c3ccc(O)cc3)[C@]13C(=O)Nc1ccc(C#CC4=CCCCC4)cc13)CC2 | 1.32 | 0.817 | 0.785 | -0.58 (inactive) | 1.14 | 1.29 | 0.405 | 1.43 | 0.779 | -0.301 | 0.282 | -1.67 | 1.07 | 1.61 | 0.0648 | 0.133 | -0.0146 | -0.315 | 0.885 | 1.67
4 | [N-]=[N+]=Nc1ccccc1C[C@]1(C(N)=O)N=C(c2ccc(OCCCO)cc2)O[C@H]1c1ccccc1 | 1.13 | 0.0609 | 0.875 | 0.297 (inactive) | 0.181 | 0.532 | -1.44 | -0.255 | -0.748 | 0.511 | 1.43 | -0.947 | -0.932 | 1.59 | 0.0189 | -0.0721 | 0.0723 | -0.235 | 2.05 | 1.03
5 | CC(C)(C)OC(=O)CC[C@@]1(C(=O)NCCN2CCOCC2)N=C(c2ccc(OCCCO)cc2)O[C@@H]1c1ccccc1N=[N+]=[N-] | 0.739 | 1.04 | 1.21 | -0.744 (inactive) | 1.1 | 0.0778 | 0.0224 | 1.06 | 0.0741 | 1.24 | 1.32 | -0.291 | 0.609 | 0.147 | 0.0196 | 0.108 | 0.171 | 0.991 | 0.694 | 0.783
6 | C=CCOC(=O)[C@H]1[C@@H]2C(=O)O[C@@H](c3ccccc3)[C@@H](c3ccccc3)N2[C@@H](c2ccc(OCCOC(=O)[C@H]3C[C@H]4C(=O)N5CCC[C@H]5C(=O)N4[C@H]3c3ccc(O)cc3)cc2)[C@]12C(=O)Nc1ccccc12 | 1.54 | -0.202 | 0.106 | 0.994 (inactive) | 1.47 | 1.36 | 0.999 | 1.39 | 1.81 | 0.39 | 1.45 | -1.93 | 1.42 | 0.959 | -0.0987 | 0.0354 | 0.147 | -0.21 | 1.5 | 0.588
7 | C=CCOC(=O)[C@H]1[C@@H]2C(=O)O[C@@H](c3ccccc3)[C@@H](c3ccccc3)N2[C@@H](c2ccc(OCCOC(=O)[C@@H]3C[C@@H]4C(=O)N5CCC[C@H]5C(=O)N4[C@@H]3c3cccc(OCCO)c3)cc2)[C@]12C(=O)Nc1ccccc12 | 1.19 | -0.0198 | 0.0715 | -0.978 (inactive) | 1.12 | 1.31 | 0.5 | 0.895 | 0.651 | 0.563 | 0.862 | -1.24 | 0.91 | 0.551 | 0.0319 | 0.0079 | 0.0381 | -0.378 | 0.834 | 1.34
8 | COCCOC(=O)N1C(=O)[C@@]2(c3cc(C#CC4=CCCCC4)ccc31)[C@H](C(N)=O)[C@H]1C(=O)O[C@H](c3ccccc3)[C@H](c3ccccc3)N1[C@@H]2c1ccc(OCCO)cc1 | 0.497 | -0.504 | -0.091 | 0.497 (inactive) | 1.31 | 1.1 | 0.0883 | 1.22 | 0.553 | 0.052 | -0.71 | -2.5 | 0.331 | -0.822 | -0.919 | -0.124 | 0.049 | 0.299 | 0.855 | 1.56
9 | C=CCOC(=O)[C@@H]1[C@H]2C(=O)O[C@H](c3ccccc3)[C@H](c3ccccc3)N2[C@H](c2ccc(OCCOC(=O)[C@@H]3C[C@@H]4C(=O)N[C@@H](CCCCN(C)C)C(=O)N4[C@@H]3c3ccc(O)cc3)cc2)[C@@]12C(=O)Nc1ccc(I)cc12 | 1.14 | -0.0242 | 0.0749 | -0.0143 (inactive) | 0.767 | 1.13 | 1.01 | 1.04 | 1.11 | 0.347 | 1.34 | -2.84 | 0.696 | 0.846 | -0.0759 | -0.0927 | 0.432 | -0.12 | 0.454 | 0.78
10 | C=CCC(OC(C)=O)[C@@H]1[C@@H](N(Cc2ccc(-c3ccccc3)cc2)C(=O)Cc2ccc(F)cc2)c2cc(OCCCO)ccc2N1C(=O)c1ccc(-c2ccccc2)cc1 (stereo not given in full) | 0.152 | -0.0501 | 0.216 | -2.23 (inactive) | 0.152 | -1.02 | -0.376 | 0.268 | -0.282 | 0.778 | -0.866 | -1.23 | -0.177 | -0.454 | 0.266 | -0.1 | 0.0048 | -0.143 | 0.205 | -0.257
